We go through 39 compounds from PubChem BioAssay (NCI).

About 83,000 compounds went through this panel and 20% of them were active in at least one assay; those are over-represented in the sample as a whole.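 Growth was measured after 48 h exposure to one concentration of compound in 96-well plates. Values under 10 count as active.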 Unmarked numbers belong to inactive results. Activity calls are given as the source filed them.

In the assay the test system is SF-539 CNS. The experiment in a line: NCI-60 one-dose screen, 48 h (100 = growth as untreated, 0 = no growth, -100 = all killed). Particulars: 10 µM unless noted.
With `O=C(Nc1ccc(Oc2ccc(Nc3nc4ccccc4s3)cc2)cc1)Nc1ccc(Cl)c(C(F)(F)F)c1`, the growth is 9.29% (active). As to `C[C@]12CCc3nc(Nc4ccc(O)cc4)sc3C1=CC[C@@H]1[C@@H]2CC[C@]2(C)/C(=N/NC(N)=S)CC[C@@H]12`, the growth is 5.79% (active). For the compound `Cc1cc(N=Nc2ccc(-c3ccc(N=Nc4ccc(O)c(C(=O)O)c4)cc3)cc2)c(N)c(N=Nc2ccc(C(=O)O)cc2)c1N`, the growth was 93.2%.

For the compound `c1ccc2c(c1)cnc1ccccc12`, the growth was 101%. Take `Cc1cc(C)c2c(n1)sc1c(Nc3ccc(OCc4ccccc4)cc3)ncnc12`: the growth was 107%. Take `COc1ccc2[nH]c(C(=O)OCc3ccc4cccc(O)c4n3)cc2c1`: the growth is -92.7% (active). For `Cc1ccc2oc(=O)cc(-c3nc4ccc([N+](=O)[O-])cc4[nH]3)c2c1`, the growth was 54%.

With `Cc1nc2ccc(Nc3nc(Cl)nc(N4CCOCC4)n3)cc2n1Cc1ccccc1`, the growth is 84.7%. With `CC(=O)c1c(O)c(C)c(O)c2c1OC1=CC(=O)/C(=C(/C)N)C(=O)C12C` (centres undefined), the growth is 99.7%. With `O=C(CI)NCCNc1cccc2c(S(=O)(=O)O)cccc12` the figure was 105%. With `O=c1[nH]cnc2nc[nH]c12`, the growth is 97.3%.

Regarding `CCN(CC)C(Cl)=Nc1ccc(Cl)cc1`, the growth was 106%.

For the compound `c1ccc2c(Cc3csc4ccccc34)csc2c1`, the growth is 91.4%. Then `COS(=O)(=O)CCN(CCOS(C)(=O)=O)S(C)(=O)=O`, with 91.2%. `COc1cc(C2CC(c3cccc(Nc4ccnc5cc(Cl)ccc45)c3)=NN2c2ccccc2)cc(OC)c1OC` (centres undefined): the growth is 80.7%. With `O=C1/C(=C\c2cccn2Cc2ccc(F)cc2)c2ccccc2N1c1c(Cl)cccc1Cl`, the growth was 87.5%.

Regarding `CC(C)(C)c1ccc(Cn2c(-c3nonc3N)nc3ccccc32)cc1`, the growth was 89.7%. For the compound `CSC(=S)N/N=C(\C)c1ccccn1`, the growth was 1.81% (active). Turning to `CCC(C)C1NC(=O)c2nc(oc2-c2ccccc2)-c2csc(n2)-c2csc(n2)-c2nc(oc2C)-c2coc(n2)CNC(=O)C(C(C)CC)NC1=O` (centres undefined), the growth is -80.5% (active). Regarding `CCOC(=O)C1=C(C)NC(SCc2nnc(-c3ccc(Cl)cc3)o2)=NC1c1ccc(Br)cc1` (centres undefined), the growth was 88.7%. In the case of `CC(CN1CCN(C)CC1)CN1c2ccccc2Sc2ccc(C(F)(F)F)cc21` (centres undefined), the growth was 67.5%. For `Cc1[nH]nc2ccc3nc(-c4ccc5[nH]ncc5c4)c4c(c3c12)CCCC4`, the growth is 18.7%. Regarding `CCCOC(=O)C1c2cc3c(cc2CC(C)C1C(=O)OCCC)OCO3` (centres undefined), the growth was 122%. With `COc1cc(C2CC(c3ccc(Nc4ccnc5cc(Cl)ccc45)cc3)=NN2c2ccccc2)cc(OC)c1OC` (centres undefined) the figure was 77%; with `CC(=O)c1c(C)nc(-c2cc(C)cc(Cl)c2)nc1-c1cccc(Oc2ccccc2)c1`, 86%; with `CC(C)NC(=O)OCC#CCOC(=O)NC(C)C`, 109%. For the compound `Cc1nc2c(-c3cnc(N)nc3)nc(N3CCOCC3)nc2n1C(C)C`, the growth was -42.2% (active). Turning to `[Ag].[Ag].[NH-]S(=O)(=O)c1ccc(N=Nc2cc(N=Nc3ccc(S([NH-])(=O)=O)cc3)c3c(NC(=O)C(Cl)Cl)cccc3c2OC(=O)C(Cl)Cl)cc1.[c-]1nccs1.[c-]1nccs1`, the growth was 95.7%. With `Nc1ccc(N(O)/C=C2\C=CC=CC2=O)cc1N` the figure was 101%; with `Cc1nc2ccc(Nc3nc(N4CCOCC4)nc(N4CCN(C)CC4)n3)cc2n1Cc1ccccc1`, 76.5%. Consider `CC(C)CC(NC(=O)C(CCCN=C(N)N)NC(=O)OCc1ccccc1)C(=O)NC(CNC(=O)/C=C/c1ccccc1)C(C)C` (centres undefined), for which the growth is 96.4%. In the case of `CCOC(=O)c1ccc(NCCC(=O)O)cc1`, the growth was 112%.

Turning to `Cc1ccc(-c2cnc3sc4ccc(Cl)cc4n23)cc1`, the growth is 94.4%. Consider `COc1cc(C)c2c(=O)c3c(oc2c1)C(=O)c1c(O)c(OC)cc(O)c1C3=O`, for which the growth is 5.8% (active). For `O=C(OCc1ccc2c(Br)cc(Br)c(O)c2n1)c1cc2ccccc2[nH]1`, the growth was -96.3% (active). With `CN1CCN(Cc2ccc(NC(=O)c3cncc(C#Cc4cnc5cccnn45)c3)cc2C(F)(F)F)CC1` the figure was -47.9% (active); with `CCOC(=O)c1ccccc1SC(C[N+](=O)[O-])c1ccccc1` (centres undefined), 90%; with `CC(C)CC(NC(=O)OCC1c2ccccc2-c2ccccc21)C(=O)O` (centres undefined), 104%.

Take `CN1CCN(Cc2ccc(NC(=O)c3cncc(C#Cc4ccc(N)nc4)c3)cc2C(F)(F)F)CC1`: the growth was -39.8% (active).
